HBB splice mod: modulators of hemoglobin beta chain splicing | HBB splicing reporter cell assay, activation; EGFP reporter with mutant IVS2-654 intron; response scale: normalised to 500 nM splice-correcting PNA | Potency, µM (highest dose often 46.1 µM), inactives show top-dose activation, usual class: activators | 0.06% of 65,000 active | AID 925; note: potency is the fitted concentration of half-maximal effect; 0% is about no effect
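Compounds were applied for 2 days to HeLa EGFP-654 cells, 500/well in Optimem with 2% FCS. The reporter's EGFP is disrupted by mis-splicing of beta-globin intron IVS2-654. Readout: summed well GFP fluorescence from 488 nm laser scanning; reference was 500 nM antisense […] 654 PNA.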
ALOX15 inhib: blocks human 15-lipoxygenase activity; P16050; purified 15hLO-1, xylenol orange hydroperoxide absorbance; Potency, µM (highest dose often 57.1 µM), for inactives: top-dose activity change, negative = inhibition, most hits filed as inhibitors; 1.4% of 74,000 active; AID 887; note: potency is the fitted concentration of half-maximal effect; % is set by controls: 0 for no effect and ±100 for the full control effect; nearly all actives have a fitted effect of over 55% in size
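Quantitative HTS in 25 mM Hepes pH 7.5 containing 0.01% Triton X-100: human 15hLO-1 at 40 nM, arachidonic acid at 50 uM, 6 min turnover. Product quantified via ferrous oxidation/xylenol orange, 573:405 nm absorbance ratio.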
Tau filament bind: tau filament binding; recombinant tau filaments, thioflavin S fluorescence, 15 h; filaments grown with octadecylsulfate alongside compound; 2% of 71,000 active; AID 596; Potency, µM (titrated, usually from 57.1 µM), for the others: at the top dose activity change, negative = inhibition; P10636;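 note: potency is the fitted concentration of half-maximal effect; % is set by controls: 0 for no effect and ±100 for the full control effect; actives lower thioflavin S fluorescence by blocking filaments or displacing dye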
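ThS-based fibril read: tau 1 uM final, inducer ODS 30 uM final, 37 C for 15 h, ex 450/em 510 nm.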
Ub-GFP proteasome: ubiquitin-GFP accumulation via proteasome inhibition; AID 526; Potency, µM (titrated, usually from 45.9 µM), for inactives: at the top dose activation (GFP accumulation), most hits filed as activators; 67,000 tested, under 10 active; Ubiquitin-GFP reporter cells, proteasome inhibition, GFP fluorescence; response scale: untreated = 0%, 10 µM MG-132 = 100%; active = well fitted activation curve with a large enough effect, not every such curve was filed as active; inconclusive = small, poorly fitted or top-dose-only effect, or another doubt; inactive = no such curve, though single readings can be large or run the other way; note: potency is the fitted concentration of half-maximal effect
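U2OS cells stably expressing ubiquitin(G76V)-GFP, seeded overnight in 0.5% FBS medium, were exposed to compounds (qHTS, 46 uM to 2.9 nM) for 4 hr at 37 °C. GFP-positive cells were counted by laser cytometry (488 ex/515 em), normalized between basal and 10 uM MG-132.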
15-hLO-2 inh: 15-hLO-2 (ALOX15B) enzyme inhibition; 0.56% of 110,000 active; purified 15hLO-2, xylenol orange hydroperoxide absorbance; Potency, µM (series often up to 57.1 µM), inactives show at the top dose activity change, negative = inhibition, actives largely listed as inhibitors; O15296; note: potency is the fitted concentration of half-maximal effect; % is set by controls: 0 for no effect and ±100 for the full control effect; nearly all actives have a fitted effect of over 60% in size
Target sequence (O15296 whole entry, looked up): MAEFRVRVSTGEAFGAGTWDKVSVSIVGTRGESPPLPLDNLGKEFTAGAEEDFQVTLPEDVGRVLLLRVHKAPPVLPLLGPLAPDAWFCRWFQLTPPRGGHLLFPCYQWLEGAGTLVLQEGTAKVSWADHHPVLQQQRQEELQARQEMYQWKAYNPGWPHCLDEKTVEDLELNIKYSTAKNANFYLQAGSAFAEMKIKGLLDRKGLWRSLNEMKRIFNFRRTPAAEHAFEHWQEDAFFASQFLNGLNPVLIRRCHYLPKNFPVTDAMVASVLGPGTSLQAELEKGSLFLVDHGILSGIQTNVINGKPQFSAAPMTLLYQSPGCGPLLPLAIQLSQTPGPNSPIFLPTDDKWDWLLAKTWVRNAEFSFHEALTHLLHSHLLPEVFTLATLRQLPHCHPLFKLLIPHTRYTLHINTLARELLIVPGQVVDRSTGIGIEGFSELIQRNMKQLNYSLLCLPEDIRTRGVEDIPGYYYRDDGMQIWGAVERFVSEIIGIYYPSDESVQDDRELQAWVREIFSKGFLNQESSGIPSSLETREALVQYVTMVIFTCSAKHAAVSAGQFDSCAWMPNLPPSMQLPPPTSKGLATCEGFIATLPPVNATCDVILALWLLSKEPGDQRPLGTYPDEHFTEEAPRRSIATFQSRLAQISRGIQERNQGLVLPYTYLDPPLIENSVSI
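Enzyme 50 nM, AA 45 uM, 25 mM Hepes pH 7.5 + 0.01% Triton X-100; cpd preinc 15 min RT, rxn 90 min RT; stop/detect with 200 uM XO + 300 uM Fe(II) in 50 mM H2SO4, 30 min; A573/A405.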
Epigenetic mod: epigenetic modulators derepressing GFP locus in mouse cells | mouse C127i GFP locus derepression, cytometry, 30 h | Potency, µM (titrated, usually from 46.1 µM), for the others: at the top dose GFP derepression (activation) | 0.09% of 68,000 active; note: % of control where 0% means no effect
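Locus derepression in mouse mammary C127i cells whose integrated CMV-GFP reporter is normally silent; GFP expression after 30 h compound treatment was quantified by counting fluorescent cells.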
An asterisk follows results filed as active; i = inactive; ? = inconclusive; nt = no result shown; ! = not confirmed by another sample; [ ] = remark or other dose. Shown are actives, neighbours in structure and some others; about 2.3% of the full set was active somewhere. Unless noted, calls come from the whole dose curve; as a rule, active = well fitted curve in the direction sought with a large enough effect; inconclusive = small, poorly fitted or top-dose-only effect, or another doubt; inactive = no such curve, though single readings can be large; an effect the other way counts as inactive or inconclusive.

SMILES	HBB splice mod	ALOX15 inhib	Tau filament bind	Ub-GFP proteasome	15-hLO-2 inh	Epigenetic mod
Cc1ccc(S(=O)(=O)N2CCC(C(=O)O)(c3ccccc3)CC2)cc1	-1%[9.22 µM]	10%[11.4 µM]	4%[11.4 µM]	-8%[9.17 µM]	-3%[11.4 µM]	0%[9.22 µM]
Cc1cccc(C)c1OC[C@@H](N)C(C)C	-1%	6%	-5%	0%	-11%	1%
Cn1c(=O)n2n(c1=O)[C@H]1[C@H](O)[C@H]3O[C@@H]3/C(=N/OC[C@@H](O)COCc3ccco3)[C@@H]1CC2	1%[9.22 µM]	1%[11.4 µM]	nt	nt	nt	nt
Cc1ccc(C(=O)CCNc2ccc(Br)cc2)o1	0%	6%	-16%	4%	5%	0%
CC1=C(SCCC#N)S/C(=C2\SC(C)=C(SCCC#N)S2)S1	nt	13µM*	?	-9%	?	0%
Oc1c(C(Nc2nc3ccccc3s2)c2ccco2)ccc2cccnc12 (centres undefined)	5%	33%	-29%	2%	22%	-2%
Cc1ccccc1-c1nccc(NCCN2CCOCC2)n1	0%	-27%	-7%	4%	-8%	0%[9.22 µM]
CN1CC[C@H](CN2c3ccccc3Sc3ccccc32)C1	5%[9.22 µM]	5%[11.4 µM]	4µM*	-6%[9.17 µM]	-1%[11.4 µM]	0%[9.22 µM]
COc1ccc2ccccc2c1C1CC(=O)N2CN(C3CCCCC3)CSC2=C1C#N (centres undefined)	0%	?	13µM*	0%	?	nt
Cc1cc(C)c2c(SCc3ccc(Cl)cc3Cl)nc(N)nc2n1	-1%[9.22 µM]	16%[11.4 µM]	-2%[11.4 µM]	0%[9.17 µM]	-2%[11.4 µM]	6%[9.22 µM]
On1onc2c3cc(-c4ccccc4)nc3ccc21	4%	-30%	13µM*	19%	-13%	9%
CCCCNC(=O)c1cc2c(=O)n3cccc(C)c3nc2n(Cc2ccccc2)c1=N	0%[57.5 µM]	-7%	0.2µM*	-3%	-18%	6%
c1ccc(-c2nc3nc4ccccc4nc3n2Cc2ccco2)cc1	-3%[57.5 µM]	-13%	13µM*	1%	-18%	0%
O=C(c1ccccc1)N1CCN(c2ccc(NCc3ccc4c(c3)OCO4)cc2)CC1	-1%	25µM*	32µM*	-6%	20µM*	-3%
Cc1cccc(-n2cnc3c(c2=O)c2nc4ccccc4nc2n3Cc2ccco2)c1	1%[57.5 µM]	-28%	13µM*	2%	-28%	2%
CCOc1ccccc1OCC(=O)Nc1ccc(N2CCCCC2)cc1	-3%	-5%	25µM*	1%	-8%	-2%
Cc1ccc(/C=C/C2=Cc3c(sc(NC(=O)CSc4n[nH]c(N)n4)c3C#N)C(C)(C)C2)o1	?	13µM*	64%	-1%	?	?
CN1C=CC=C/C1=C1\SC(=S)N(C2CCCCC2)C1=O	-1%[0.0738 µM]	-24%[11.4 µM]	4µM*	10%[9.17 µM]	-15%	-2%
OC[C@@H]1NC[C@@H](O)[C@H]1O	1%	10%	-6%	-6%	-6%	0%
Nc1nc2c(c(=O)[nH]1)CN(CCCN1CCOCC1)CN2	0%[9.22 µM]	-4%[11.4 µM]	-2%[11.4 µM]	4%[9.17 µM]	-2%[11.4 µM]	2%[9.22 µM]
O=C1C2CC=C(Cl)CC2C(=O)N1CCc1c[nH]c2ccccc12 (centres undefined)	-2%	-5%	-10%	-5%	-8%[11.4 µM]	-2%
COc1ccccc1CNc1ncnc2ccc(-c3ccccc3C#N)cc12	0%	-11%	i	-7%	34%	0%[9.22 µM]
CCCN1/C(=C2/SC(=S)N(CC)C2=O)C=Cc2ccccc21	nt	nt	nt	nt	-9%	nt
Oc1ccc(N2CCN(C(c3cccs3)c3nnnn3CCc3ccccc3)CC2)cc1 (centres undefined)	nt	3.2µM*	-6%	0%	?	0%
COc1ccc(NC(=O)N2CCC3(CC2)CCN(C(=O)c2ccco2)CC3)cc1	0%	9%	7%	2%	3%	2%[9.22 µM]
Cc1cccc(C)c1NC(=O)Nc1cccs1	1%	25µM*	-18%	-5%	-24%	1%
COc1ccc2nc(NCN3C(=O)c4ccccc4C3=O)sc2c1	1%[9.22 µM]	-2%[11.4 µM]	-10%[11.4 µM]	-5%[9.17 µM]	-6%[11.4 µM]	7%[9.22 µM]
COc1ccc(OC)c(N=c2oc3c(OC)cccc3cc2C(=O)NCc2ccco2)c1	nt	1%	0.79µM*	2%	-12%	-1%
